# In article PMC7826789 (International Journal of Molecular Sciences, 2021):
# Experiments:
# Settings in all cases: Compound Concentration (nM):1000
# [1] = test system: CAMK2G
# [2] = test system: CAMK4
# [3] = test system: CAMKK1
# [4] = test system: CAMKK2
# [5] = test system: CASK
# [6] = test system: T1, CDC2L1
# T1 construct: gene CDK11B
# [7] = test system: CDC2L2
# [8] = test system: T2, CDC2L5
# T2 construct: gene CDK13
# [9] = test system: T3, CDK11
# T3 construct: gene CDK19
# [10] = test system: CDK2
# [11] = test system: CDK3
# [12] = test system: CDK4-cyclinD1
# [13] = test system: CDK4-cyclinD3
# [14] = test system: CDK4
# [15] = test system: CDK5
# [16] = test system: CDK7
# [17] = test system: CDK8
# [18] = test system: CDK9
# [19] = test system: CDKL1
# [20] = test system: CDKL2
# 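Also: KINOMEscan scanMAX binding as percent activity remaining versus control; lower means stronger binding.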
SMILES,Percent Control [1],Percent Control [2],Percent Control [3],Percent Control [4],Percent Control [5],Percent Control [6],Percent Control [7],Percent Control [8],Percent Control [9],Percent Control [10],Percent Control [11],Percent Control [12],Percent Control [13],Percent Control [14],Percent Control [15],Percent Control [16],Percent Control [17],Percent Control [18],Percent Control [19],Percent Control [20]
Cl.c1ccc(Cc2nc3ccc(Nc4ncnc5ccccc45)cc3[nH]2)cc1 [GR269666A],100%,100%,100%,100%,100%,100%,100%,100%,100%,100%,100%,93%,100%,93%,100%,100%,88%,100%,100%,100%
NS(=O)(=O)c1ccc(N/N=C2\C(=O)Nc3ccc(C(=O)NCCc4c[nH]cn4)cc32)cc1 [GW300660X],100%,100%,100%,100%,100%,100%,100%,79%,100%,–,100%,12%,30%,100%,100%,33%,100%,100%,55%,100%
O=C1Nc2ccc(C(=O)c3ccco3)cc2C1=Cc1cc(Cl)c(O)c(Cl)c1 [GW406108X],77%,100%,43%,31%,87%,100%,98%,99%,100%,100%,100%,78%,94%,94%,89%,76%,80%,100%,88%,100%
COc1ccccc1-c1cc(/C=C2\C(=O)Nc3ncc(Br)cc32)cc(Br)c1O [GW442130X],100%,94%,100%,100%,100%,100%,100%,91%,62%,89%,100%,88%,95%,100%,99%,89%,71%,97%,100%,96%
COc1ccc(COc2ccc(Cc3cnc(N)nc3N)cc2OC)cc1 [GW632580X],99%,100%,95%,98%,98%,97%,75%,72%,89%,100%,100%,99%,93%,94%,93%,100%,100%,100%,82%,100%
COc1cc(/C=N/Nc2ncnc3[nH]ncc23)ccc1O [GW578748X],100%,100%,96%,88%,63%,100%,100%,100%,100%,100%,100%,79%,100%,92%,84%,70%,83%,100%,52%,100%
CN(C)CCNC(=O)Nc1ccc(N(C)c2ccnc(Nc3ccc(CS(C)(=O)=O)cc3)n2)cc1.Cl [GW830900A],100%,100%,99%,93%,91%,100%,89%,100%,100%,98%,100%,81%,100%,97%,85%,65%,75%,98%,88%,28%
NS(=O)(=O)c1ccc(N/N=C2\C(=O)Nc3ccc(Cl)cc32)cc1 [GW280670X],100%,100%,100%,100%,100%,100%,100%,100%,100%,83%,100%,77%,100%,100%,100%,100%,100%,100%,96%,78%
CCS(=O)(=O)c1ccc(OC)c(Nc2ncc(-c3cccc(OC)c3)o2)c1 [GW580509X],93%,100%,97%,79%,95%,100%,100%,100%,100%,100%,100%,93%,93%,99%,100%,84%,100%,100%,98%,98%
Nc1ncnc2occ(-c3ccc(NC(=O)Nc4cc(C(F)(F)F)ccc4F)cc3)c12 [GW770249X],92%,100%,97%,82%,95%,99%,68%,1.4%,0%,38%,39%,96%,100%,100%,63%,4.4%,0%,70%,93%,31%
COc1cccc(-n2ncc3c(N/N=C/c4ccncc4)ncnc32)c1 [GW784752X],100%,100%,100%,100%,68%,100%,97%,83%,100%,72%,100%,49%,72%,93%,90%,8.1%,100%,100%,51%,46%
C[C@@H](Oc1cc(-n2cnc3ccc(OC4CCN(C)CC4)cc32)sc1C(N)=O)c1ccccc1Cl [GSK579289A],69%,100%,85%,67%,11%,97%,94%,79%,100%,74%,90%,100%,69%,94%,100%,70%,100%,100%,53%,100%
CCS(=O)(=O)c1ccc(OC)c(Nc2ncc(-c3cccc(F)c3)o2)c1 [GW621970X],100%,100%,100%,100%,90%,100%,99%,100%,100%,100%,100%,99%,100%,100%,100%,85%,100%,100%,100%,100%
CN(C)c1cc2c(Nc3ccc4c(cnn4Cc4ccccc4)c3)ncnc2cn1 [GW282974X],82%,100%,77%,73%,100%,100%,100%,67%,99%,79%,100%,81%,84%,89%,39%,82%,100%,100%,75%,100%
Cl.O=C(Nc1ccc(Oc2ccc3[nH]c(NC(=O)c4ccco4)nc3c2)cc1)Nc1cc(C(F)(F)F)ccc1F [GW683134A],100%,90%,100%,100%,100%,100%,100%,95%,13%,96%,100%,100%,100%,100%,100%,12%,100%,100%,77%,6.5%
COc1ccc2cc(-c3c(-c4ccncc4)nc(-c4ccc(S(C)(=O)=O)cc4C)n3C)ccc2c1 [SB-633825],76%,87%,77%,73%,84%,92%,96%,91%,100%,79%,100%,68%,90%,91%,95%,85%,78%,74%,87%,100%
CC(C)COC(=O)c1ccc2c(c1)/C(=C/Nc1ccc(S(N)(=O)=O)cc1)C(=O)N2 [GW416981X],100%,100%,97%,100%,95%,100%,100%,65%,100%,15%,42%,3.8%,13%,91%,36%,3.7%,86%,100%,52%,24%
COc1cc(C)c(N(C)C(=O)CN(C)C)cc1Nc1nc(Nc2cccc(F)c2C(N)=O)c2cc[nH]c2n1 [GSK2219385],98%,80%,97%,94%,100%,100%,100%,50%,92%,100%,92%,89%,100%,90%,100%,73%,100%,100%,79%,100%
NS(=O)(=O)c1ccc(N/N=C2\C(=O)Nc3ccc(-c4cnco4)cc32)cc1 [GW276655],91%,100%,63%,83%,84%,100%,100%,56%,100%,32%,47%,29%,31%,94%,81%,32%,100%,93%,39%,49%
CCc1ccc(Oc2nccc(-c3c(-c4ccc(F)cc4)ncn3C3CCNCC3)n2)cc1 [SB-242719],100%,100%,100%,100%,83%,89%,66%,100%,95%,100%,100%,94%,76%,91%,100%,88%,86%,100%,86%,96%
